Measured values from PubChem BioAssay (NCATS).
Records with an inconclusive call do not appear. A number with no mark means an inactive call. Calls come from the whole dose curve; as a rule, active = well fitted cell-killing curve with a large enough effect; inconclusive = small, poorly fitted or top-dose-only effect; inactive = flat fitted curve, though single readings scatter.

assay: qHTS of pediatric cancer cell lines to identify multiple opportunities for drug repurposing: Primary screen for DAOY cells (AID 1347090); conditions: DAOY medulloblastoma viability, CellTiter-Glo luminescence, 48 h; series mostly up to 46 µM; activity change, negative = cytotoxic: at the top concentration; note: nearly all actives have a fitted effect of over 55% in size
Source text: Drug repurposing or repositioning has been offered as a strategy for drug development in oncology programs. This approach has special potential for childhood cancers and other rare or orphan diseases, where the expected return on new drug development has been a disincentive to pharmaceuticals.
In this project we exploit the poly-pharmacology of drugs to discover new indications via phenotypic screening of a panel of 19 well-characterized cell lines derived from solid tumors seen in children and adolescents. The goal is to identify approved drugs with previously unrecognized anticancer properties that has the potential to reveal new mechanisms and biological processes involved in carcinogenesis or drug resistance. We employed a titration-based paradigm (quantitative high-throughput screening or qHTS), where all compounds were tested at multiple concentrations for their effect on cell viability. Concentration-response curves (CRCs) were derived directly from the primary screen, and both potency and efficacy values were used to identify compounds with robust bioactivity profiles. We screened the NIH Chemical Genomics Center (NCGC) Pharmaceutical Collection (NPC) and Mechanism Interrogation Plate (MIPE) small molecule collections of approved and investigational compounds against these cell lines; and measured metabolically active cells after 48 hours of compound treatment as a proxy for cell viability.
Assay Submitter: Nathalia J. Martinez, National Center for Advancing Translational Sciences, National Institutes of Health, Rockville, MD, USA; email: natalia.martinez@nih.gov
[1] Shen, M et al. Quantitative high-throughput phenotypic screening of pediatric cancer cell lines identifies multiple opportunities for drug repurposing. Oncotarget 2017 Dec 19;9(4):4758-4772. PMID 29435139.
The cells were obtained from University of North Carolina (UNC), Pediatric Preclinical Testing Program (PPT), and Coriell Institute (CI).
qHTS cell viability assay:
Cells were assayed in growth media at a density of 500-1,000 cells/well. Five microliters of cells were dispensed into 1,536-well, white, solid-bottom, TC-treated plates (Greiner Bio One) using a multidrop dispenser and incubated at 37 degrees C, 5% CO2, under a humidified atmosphere for 5 hours. Twenty-three nanoliters of compounds and controls (neutral control DMSO or positive control bortezomib at final concentration of 2.3 µM) were subsequently transferred by Kalypsys pintool. For primary screens, the MIPE collection was tested at 11-point dilutions (final concentrations range from 0.78 nM to 46 µM) and the NPC collection at 8-point dilutions (final concentrations range from 0.59 nM to 46 µM). Compounds tested in follow-up screens were assayed at 11-point dilutions. Cells were incubated for 48 hours, followed by addition of 3 uL of CellTiter-Glo (Promega). After a 15 min incubation at room temperature, samples were analyzed for luminescence intensity using a ViewLux High-throughput CCD imager equipped with clear filters.

Compound	activity change, negative = cytotoxic [%]
Cc1c(C)c2c(c(C)c1OC(=O)c1cccnc1)CC[C@@](C)(CCC[C@H](C)CCC[C@H](C)CCCC(C)C)O2	5.3
CC(C)=CCC[C@@](C)(O)[C@H]1CC=C(C)CC1	3.69
CCOC(N)=O	4.96
Cc1onc(-c2ccccc2)c1-c1ccc(S(N)(=O)=O)cc1	-2.16
O=C(O)c1ccc[n+]([O-])c1	3.93
CCN[C@H]1CN(CCCOC)S(=O)(=O)c2sc(S(N)(=O)=O)cc21	4.71
Nc1ccc(C(=O)Oc2ccccc2)c(O)c1	-9.5
CCCNC(C)(C)COC(=O)c1ccccc1	-9.6
O=C(O)CCC(=O)O	2.42
Cc1ccc(S(=O)(=O)NC(=O)NC2CCCCC2)cc1	-1.16
Cc1ccsc1C(=CCCN1CCC[C@@H](C(=O)O)C1)c1sccc1C	-1.72
Nc1ccc(S(=O)(=O)c2ccc(N)cc2)cc1	3.81
CC[N+](CC)(CC(=O)Nc1c(C)cccc1C)Cc1ccccc1	-1.61
CC(C)NC[C@@H](O)COc1ccc(CC(N)=O)cc1	8.4
COC(=O)c1ccccc1C(=O)c1ccc(OCCN2CCCCC2)cc1	9.33
Nc1ccncc1N	-5.01
CC(N)CCCC(C)(C)O (stereo not given)	11
NC(=O)c1ccc([N+](=O)[O-])cc1Cl	1.63
CC(=O)Oc1cccc(O)c1	2.03
O=C(O)COC(=O)Cc1ccccc1Nc1c(Cl)cccc1Cl	-6.14

Compound	activity change, negative = cytotoxic [%]
NNC(=O)CP(=O)(c1ccccc1)c1ccccc1	-3.51
CN1CCN(C(=O)C2CCCCC2)CC1	4.84
CC(=O)OCC(COC(C)=O)OC(C)=O	-1.36
CCc1nnc(NS(=O)(=O)c2ccc(N)cc2)s1	-0.0194
CCN(CC)CCc1nc(-c2ccccc2)no1	13.6
CCOC(=O)OC(C)OC(=O)[C@@H]1N2C(=O)[C@@H](NC(=O)[C@H](N)c3ccccc3)[C@H]2SC1(C)C (stereo not given in full)	7.51
O=C(/C=C/c1ccc(O)c(O)c1)O[C@@H]1C[C@@](OC(=O)/C=C/c2ccc(O)c(O)c2)(C(=O)O)C[C@@H](O)[C@@H]1O	4.46
COc1ccc(C(=O)NCc2ccc(OCCN(C)C)cc2)cc1OC	4.95
Cc1ccc(S(=O)(=O)NC(=O)NC2CCCCCCC2)cc1	12.7
CC(=O)SC[C@@H](Cc1ccccc1)C(=O)NCC(=O)OCc1ccccc1	1.25
CC1CCc2cc(F)cc3c(=O)c(C(=O)O)cn1c23 (stereo not given)	2.82
OCCN1C[C@H](O)[C@@H](O)[C@H](O)[C@H]1CO	14.4
O=c1[nH]c(=O)c2ccccc2o1	0.651
CCCCCOC(=O)Nc1nc(=O)n([C@@H]2O[C@H](C)[C@@H](O)[C@H]2O)cc1F	9.65
CC(C)(C)NCC(O)COc1cccc2c1CCC(=O)N2 (stereo not given)	-4.1
CCN(CC)S(=O)(=O)c1ccc(C(=O)O)cc1	-6.71
CC(=O)N[C@H]1[C@H]([C@H](O)[C@H](O)CO)OC(C(=O)O)=C[C@@H]1N=C(N)N	-1.98
CN1C(=O)CC(c2ccccc2)C1=O (stereo not given)	-0.547
CC(=O)Oc1cccc(C)c1	5.23
CN[C@@H]1[C@@H](O)[C@@H](O[C@@H]2[C@H](O)[C@H](O[C@H]3OC(CN)=CC[C@H]3N)[C@@H](N)C[C@H]2N)OCC1(C)O (stereo not given in full)	8.18
